High-throughput results (PubChem)
Most compounds without a hit are left out; they make up all but 4.2% or so of the library.
Mtb FBA inh – Mtb fructose-bisphosphate aldolase inhibition; P9WQA3; purified M. tuberculosis FBA, fluorescence read-out; inhibition, % at 1 µM; actives 2.3% (n = 360,000); AID 588726; in the data active means inhibition above about 27%
Target sequence (P9WQA3 whole entry, looked up): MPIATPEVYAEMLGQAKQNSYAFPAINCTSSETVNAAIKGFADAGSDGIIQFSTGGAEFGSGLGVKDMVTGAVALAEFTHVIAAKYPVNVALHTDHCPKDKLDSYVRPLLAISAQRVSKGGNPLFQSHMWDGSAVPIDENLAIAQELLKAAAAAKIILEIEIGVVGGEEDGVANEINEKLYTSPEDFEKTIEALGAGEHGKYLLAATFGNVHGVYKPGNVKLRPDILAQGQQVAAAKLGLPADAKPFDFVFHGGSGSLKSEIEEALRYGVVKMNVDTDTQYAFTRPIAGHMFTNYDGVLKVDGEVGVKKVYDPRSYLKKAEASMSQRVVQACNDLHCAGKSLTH
CCHF vOTU inh – CCHFV vOTU protease inhibition; actives 0.55% (n = 370,000); AID 651958; Pep-AMC fluorescence; inhibition, % at 11.5 µM
RecA intein inh – inhibitors of M. tuberculosis RecA intein splicing. inhibition, % (no concentration beside the values). AID 2221. cell-free RecA intein splicing, fluorescence. P9WHJ3. actives 0.75% (n = 290,000); in the data active means inhibition above about 30%
Mtb betalactam – beta-lactam sensitization of Mtb H37Rv; actives 0.27% (n = 330,000); M. tuberculosis H37Rv growth with meropenem, percent inhibition; AID 434955; inhibition, % at 25 µM; call rule not given here;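 further: growth measured after seven days incubation then overnight dye step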
GDH-TPI counter-1 – counter-screen for M. tuberculosis FBA inhibitors: GDH-TPI coupled enzymes; GDH-TPI coupled enzyme counterscreen, NADH absorbance; inhibition, % at 4.8 µM; actives 1.2% (n = 360,000)
Mtb FBA confirm – confirmation of M. tuberculosis fructose-bisphosphate aldolase inhibitors | shares compounds with Mtb FBA inh | purified M. tuberculosis FBA, fluorescence read-out | inhibition, % at 1 µM | actives 78% (n = 5,600); in the data active means inhibition above about 27%
GDH-TPI counter-2 – GDH-TPI inhibition counter-screen for FBA inhibitors. actives 81% (n = 5,600). inhibition, % at 1 µM. shares compounds with Mtb FBA inh. GDH-TPI coupled enzyme counterscreen, fluorescence. AID 652141; in the data active means inhibition above about 10%
Large screens that a line does not name were inactive (follow-up assays come after a bar, where shown). Unless noted, no stated cut-off is given here; in the data, active means inhibition above about 30%; inactive means the rest.

CCCCCCCCC1=NCCc2c1[nH]c1ccccc21	none
CCCN1CCS(=O)(=O)N(Cc2cn(CC(=O)OCC)nn2)C(C(=O)OC)C1 (stereo not given)	none (no result: Mtb FBA inh, RecA intein inh, Mtb betalactam, GDH-TPI counter-1)
CCN(CC)CCNC(=O)c1cc2c(-c3cccc(OC)c3)nn(C)c2s1	Mtb FBA inh 60 | Mtb FBA confirm 173 | GDH-TPI counter-2 129
CCC(C)NC(=O)Cc1cn(C)c2ccccc12 (stereo not given)	Mtb FBA inh 102 (no result: RecA intein inh) | Mtb FBA confirm inactive | GDH-TPI counter-2 inactive
COc1ccc(-c2nnc(NC(=O)C(C)C)s2)c(OC)c1	Mtb FBA inh 36 | Mtb FBA confirm 101 | GDH-TPI counter-2 102
Cc1c(OCC(=O)N2C[C@H]3C[C@@H](C2)c2cccc(=O)n2C3)ccc2c3c(c(=O)oc12)CCCC3	Mtb FBA inh 31 | Mtb FBA confirm active | GDH-TPI counter-2 active
CCc1cc(=O)oc2cc(C)cc(O)c12	none
Cc1cccc(C)c1OCC(O)CN(Cc1ccccc1O)C1CCCCC1 (stereo not given)	Mtb FBA inh 32 | Mtb FBA confirm 44 | GDH-TPI counter-2 31
Cc1cc(OC(C)C(=O)N[C@H](C(=O)O)c2ccccc2)c2c3c(c(=O)oc2c1)CCC3 (stereo not given in full)	Mtb FBA inh 108.2 | Mtb FBA confirm 143.9 | GDH-TPI counter-2 104.7
CC(=O)Oc1ccc(Cl)cc1/C=C/c1ccc2ccccc2n1	none
CCN1CCN(c2nc3c(C)cccn3c(=O)c2/C=C(\C#N)C(=O)NCCOC)CC1	Mtb FBA inh 97 | Mtb FBA confirm 63 | GDH-TPI counter-2 45
COc1cc2c(cc1O)C[C@H]1NCCc3cc4c(c-2c31)OCO4	Mtb FBA inh 30.4 | Mtb FBA confirm 108.1 | GDH-TPI counter-2 88.9
CCOC(=O)C1CCc2c(ccc3ccccc23)N1CCC#N (stereo not given)	Mtb FBA inh 56 (no result: RecA intein inh, Mtb betalactam) | Mtb FBA confirm inactive | GDH-TPI counter-2 inactive
CC(C)Cc1cc(-c2ccco2)c(C#N)c(N)n1	Mtb FBA inh 54 (no result: CCHF vOTU inh) | Mtb FBA confirm 169 | GDH-TPI counter-2 145
Cc1cc(OCC(=O)NC2CCS(=O)(=O)C2)c2c3c(c(=O)oc2c1)CCC3 (stereo not given)	none
CCOC(=O)N1CCC2(CC1)CC(=O)c1c(ccc3oc(C(=O)O)c(C)c13)O2	Mtb FBA inh 82 | Mtb FBA confirm 33 | GDH-TPI counter-2 30
Oc1ccc(/C=N/N(c2ccccc2)c2ccccc2)cc1O	none
Cn1nc(-c2ccccc2)c2cc(C(=O)O)sc21	Mtb FBA inh 49 | Mtb FBA confirm inactive | GDH-TPI counter-2 inactive
O=C(NC1CCCC1)c1cc2c(ccc3ccccc32)o1	Mtb FBA inh 40 | Mtb FBA confirm 107 | GDH-TPI counter-2 80
Cc1ccc(-c2cc3nc(-c4ccccc4)cc(N4CCC5(CC4)OCCO5)n3n2)cc1	Mtb FBA inh 33 | Mtb FBA confirm active | GDH-TPI counter-2 active
COc1ccc(C2CC(=O)C(c3ccc(C#N)cc3)=CN2Cc2ccccc2)cc1 (stereo not given)	none (no result: Mtb FBA inh, RecA intein inh, Mtb betalactam, GDH-TPI counter-1)
NC(=O)c1nc(-c2ccccc2)c(-c2ccccc2)[nH]c1=O	Mtb FBA inh 67 | Mtb FBA confirm 37 | GDH-TPI counter-2 22
CC(=O)c1ccc(-c2cccc3nccn23)cc1	none (no result: RecA intein inh, Mtb betalactam)
CSc1ccc(-c2cc3c(c4c2ccn4C)C2CCC3O2)cc1 (stereo not given)	Mtb FBA inh 101 (no result: RecA intein inh, Mtb betalactam, GDH-TPI counter-1) | Mtb FBA confirm inactive | GDH-TPI counter-2 12
CNC(=S)N=Nc1c(O)[nH]c2ccccc12	none
Cc1cccc(-c2nnc(SCC(=O)c3ccc(F)cc3)n2C)c1	none (no result: Mtb FBA inh, RecA intein inh, Mtb betalactam, GDH-TPI counter-1)
CC(=O)NC(=S)Nc1ccc(NC(=S)NC(=O)/C=C/c2ccco2)cc1	none
COCCNC(=S)N(C)[C@H]1C[C@H]2c3[nH]c4c(-c5cccc(C)c5)cccc4c3CCN2C[C@H]1[C@H](C)O	none (no result: Mtb FBA inh, RecA intein inh, Mtb betalactam, GDH-TPI counter-1)
O=C(Nc1ccccc1C(F)(F)F)OCCCN1CCC2(CCC(c3ccccc3)CC2)C1=O (stereo not given)	none (no result: Mtb FBA inh, RecA intein inh, Mtb betalactam, GDH-TPI counter-1)
O=C1OC(CN(Cc2ccccc2)Cc2ccccc2)CN1N=Cc1ccc([N+](=O)[O-])o1 (stereo not given)	none (no result: RecA intein inh, Mtb betalactam)
O=C(N/N=C\c1c(O)ccc2ccccc12)c1ccc(O)cc1	none
O=C(c1cccs1)n1ccc2ccc(-c3ccc4ccn(C(=O)c5cccs5)c4c3)cc21	none (no result: Mtb FBA inh, RecA intein inh, Mtb betalactam, GDH-TPI counter-1)
